Tau ThT inhib: tau fibrillization inhibition (ThT binding). 2.1% of 270,000 active. Potency, µM (series often up to 57.4 µM), actives largely listed as inhibitors. P10636. recombinant tau K18 P301L, heparin-induced fibrillization, ThT fluorescence; further: nearly all actives have a fitted effect of over 55% in size
Target sequence (P10636 561-689 P618L limits assumed): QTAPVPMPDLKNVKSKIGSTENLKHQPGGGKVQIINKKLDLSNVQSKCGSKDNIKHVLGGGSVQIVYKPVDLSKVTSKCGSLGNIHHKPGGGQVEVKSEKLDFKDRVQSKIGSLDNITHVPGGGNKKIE
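Heparin-induced (20 uM) aggregation of recombinant human K18 P301L tau, 15 uM unlabeled with 0.24 uM labeled, pH 7 acetate buffer, 6 hr at 37 C with compound. Fibrils quantified by 30 uM ThT fluorescence after 1 hr ambient incubation.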
Tau FP inhib: blocks human tau fibril formation measured by polarization; 0.39% of 280,000 active; K18 P301L tau heparin fibrillization, Alexa594 FP, 6 h; Potency, µM (series often up to 57.7 µM), actives largely listed as inhibitors; P10636; further: nearly all actives have a fitted effect of over 55% in size
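Steps: dispense K18 P301L tau (15 uM plus 0.24 uM Alexa 594 tracer, final) in pH 7 sodium acetate; add compound; add heparin (20 uM final); incubate 6 hr, 37 C; add ThT (30 uM final); after 1 hr ambient, read FP.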
NPSR antag: blocks cAMP signaling of the human neuropeptide S receptor; CHO-NPSR cells, cAMP TR-FRET, antagonist mode; Potency, µM (titrated, usually from 38.3 µM), usual class: inhibitors; 1% of 220,000 active; AID 1461; further: nearly all actives have a fitted effect of over 50% in size
Target sequence (Q6W5P4 whole entry, looked up): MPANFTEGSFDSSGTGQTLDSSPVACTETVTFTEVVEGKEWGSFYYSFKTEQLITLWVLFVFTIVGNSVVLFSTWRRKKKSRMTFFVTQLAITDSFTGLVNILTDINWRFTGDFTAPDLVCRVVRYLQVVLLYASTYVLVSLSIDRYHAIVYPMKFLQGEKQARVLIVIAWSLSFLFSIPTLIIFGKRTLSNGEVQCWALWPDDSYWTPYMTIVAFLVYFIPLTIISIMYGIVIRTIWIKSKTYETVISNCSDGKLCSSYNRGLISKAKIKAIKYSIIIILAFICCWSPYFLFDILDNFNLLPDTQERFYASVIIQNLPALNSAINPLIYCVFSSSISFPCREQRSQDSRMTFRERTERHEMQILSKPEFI
Tau fluor cs: counter-screen for tau fibril formation inhibitors; tau K18 P301L (four-repeat tau fragment) Alexa594 fluorescence, heparin fibrillization; Potency, µM (top dose mostly 57.7 µM); 0.93% of 280,000 active; AID 1463; further: nearly all actives have a fitted effect of over 55% in size
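Human K18 P301L tau (15 uM unlabeled plus 0.24 uM Alexa 594-labeled, final) in 100 mM sodium acetate pH 7 was mixed with compound and 20 uM heparin and incubated 6 hr at 37 C.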
Luc counter: counter-screen: inhibitors of Kinase-Glo firefly luciferase; Q27757; Kinase-Glo luciferase, ATP luminescence, 8 min; Potency, µM (series often up to 38.3 µM), most hits filed as inhibitors; 0.28% of 200,000 active; further: nearly all actives have a fitted effect of over 60% in size
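Light output from Kinase-Glo luciferase with luciferin and 10 uM ATP in 50 mM imidazole pH 7.2, KCl, MgCl2, Tween 20, BSA; compound pin-delivered, 8-min ambient incubation, then luminescence read.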
A number is an active result; – = inactive; ? = inconclusive; · = not tested or not shown; [ ] = remark or other dose. Shown are actives, neighbours in structure and some others; about 3.3% of the full set was active somewhere. The call rests on the fitted dose curve; in most records, active means well fitted curve in the direction sought with a large enough effect; inconclusive means small, poorly fitted or top-dose-only effect, or another doubt; inactive means no such curve, though single readings can be large; an effect the other way counts as inactive or inconclusive.

SMILES	Tau ThT inhib	Tau FP inhib	NPSR antag	Tau fluor cs	Luc counter
CC(=O)Nc1ccc(C2Sc3ccccc3NC3=C2C(=O)c2ccccc23)cc1 (stereo not drawn)	?	?	·	11µM[quencher]	·
COc1cc(OC)cc(C(=O)NCCc2csc(-c3cccc(C)c3)n2)c1	?	–	·	–	·
Cc1ccc(-n2nnnc2SC(C(=O)c2c[nH]c3ccccc23)c2ccccc2)cc1 (stereo not drawn)	–	11µM	–	?	–
COc1ccc(OC)c(S(=O)(=O)Nc2ccc(O)c3ccccc23)c1	25µM	?	–	28µM[quencher]	–
CCOc1ccccc1NC(=O)C1CCN(S(=O)(=O)c2ccc3[nH]c(=O)ccc3c2)CC1	–	?	·	–	·
Cc1nn(-c2ccccc2)c2c1C(c1ccncc1)C(C#N)=C(N)O2 (stereo not drawn)	?	?	–	–	–
O=C(COc1ccccc1)Nc1cccc2nsnc12	–	–	–	–	–
Cc1ccc(CCNC(=O)c2c[nH]c3ccc(S(=O)(=O)Nc4cccc(C(F)(F)F)c4)cc3c2=O)cc1	?	7.9µM	·	?	·
CC(=O)c1ccc(S(=O)(=O)Nc2cccc(-c3ccc(N4CCCCCC4)nn3)c2)cc1	–	–	·	?	·
Cc1cc(C)cc(NC(=O)Nc2ccc(-n3ccc(C(F)(F)F)n3)cc2)c1	–	18µM	–	?	·
COc1ccc(NC(=O)N2c3ccc(OC)cc3C(C)=CC2(C)C)cc1	32µM	?	–	?	–
O=C(N/N=C/c1ccc([N+](=O)[O-])cc1)c1ccc(COc2ccccc2-c2ccccc2)cc1	?	–	–	12.6µM[quencher]	–
CCOc1ccc(NS(=O)(=O)c2ccc3[nH]cc(C(=O)N(C)Cc4ccccc4)c(=O)c3c2)cc1	–	–	·	–	·
CCOC(=O)c1c(C(F)(F)C(F)(F)C(F)(F)C(F)(F)F)n[nH]c1C	–	14µM	–	–	–
COc1ccc(Cl)cc1NC(=O)c1c(NCc2ccc(C)o2)sc2c1CCCCC2	?	–	·	–	·
CC(C)COC(=O)c1ccc2c(c1O)C(=O)c1ccccc1C2=O	12.6µM	–	–	?	–
Cc1cc(C)c2c(n1)SCCN2C(=O)Nc1ccc(C(=O)Nc2cc(Cl)ccc2C)cc1	–	–	·	–	·
CCOC(=O)c1ccc(NC(=O)c2cccc(S(=O)(=O)N3c4ccccc4CC3C)c2)s1 (stereo not drawn)	–	8.9µM	–	?	–
CCC(=O)OC1(C)C(=O)C2=COC(c3ccc(OC)cc3)=CC2=C(Br)C1=O (stereo not drawn)	16µM	–	–	–	–
CCOC(=O)c1c(C)[nH]c(-c2csc(N)n2)c1C	25.1µM	?	–	?	–
CCN(C(=O)/C=C/c1ccc2c(c1)OCO2)c1ccccc1	–	–	–	–	–
COc1ccc(C(=O)Nn2c(SCC(=O)c3ccc(Cl)cc3)nc3ccccc3c2=O)cc1	–	?	?	–	–
CCOC(=O)CC1=NN(c2ccccc2)C(=O)/C1=C\c1ccc(N(C)C)cc1	25µM	–	–	?	–
Cc1ccc(N/C(N)=N/c2nc(C)cc(N3CCCCC3)n2)c(C)c1	–	–	10µM	–	–
CCOC(=O)c1c(C)oc2c1c(C=NCCO)c(O)c1ccccc12	13µM	–	–	?	–
SMILES	Tau ThT inhib	Tau FP inhib	NPSR antag	Tau fluor cs	Luc counter
O=C(N/N=C/c1cccc([N+](=O)[O-])c1)C1COc2ccccc2O1 (stereo not drawn)	–	–	–	–	·
COc1ccccc1NC(=O)c1c(NCc2ccc(C)o2)sc2c1CCCCC2	25.1µM	?	·	?	·
CC(C)[C@@H](CC(=O)N[C@@H]1CCCC[C@H]1C(=O)N[C@H](CC(=O)N[C@@H](CCC(=O)O)CC(=O)O)Cc1c[nH]c2ccccc12)NC(=O)C[C@H](CO)NC(=O)[C@@H]1CCCC[C@H]1N	–	–	·	–	–
CCOC(=O)c1ccccc1NC(=O)CSc1nnnn1C1CCCCC1	14µM	?	?	?	·
COC(=O)[C@@]1(Cc2ccccc2)[C@H]2c3cc(C(=O)N4CCCC4)n(Cc4cc(F)cc5c4OCOC5)c3C[C@H]2CN1C(=O)c1ccccc1	–	–	·	–	–
O=C(CNC(=O)c1ccccc1F)OCc1nc2ccccc2s1	–	–	–	–	–
CC1CCCC/C1=N\Nc1ccc(S(N)(=O)=O)cc1[N+](=O)[O-] (stereo not drawn)	16µM	–	–	–	–
Cc1ccc(C2=N/C(=C\c3c(C)nn(-c4ccccc4)c3N3CCCC3)C(=O)O2)cc1	13µM	–	–	–	–
CC1=C(C)C(=O)N(c2ccccn2)C1=O	–	–	–	–	–
COc1ccc(C(=O)Nn2c(SCC(=O)N3CCC(C)CC3)nc3ccccc3c2=O)cc1	–	–	–	–	13µM
CCOc1ccc(-c2cn3c(n2)sc2cc(C(=O)NC4CCCc5ccccc54)ccc23)cc1 (stereo not drawn)	–	?	·	–	·
CC(C)(C)c1cc(=O)n(-c2ccccc2)[nH]1	40µM	?	–	–	–
O=C1OC(/C=C/c2ccccc2)=NC/1=C/C=C/c1ccccc1	15.8µM	–	–	–	–
S=C1NCN(Cc2ccco2)CN1c1cccc2ccccc12	–	–	–	–	·
Cc1ccc(C2NC(=O)c3c(sc4c3CCN(C)C4)N2)s1 (stereo not drawn)	14µM	?	–	–	–
CCOC(=O)C1(C)/C(=N/Nc2ccccc2)C(=O)C(=O)N1c1ccccc1 (stereo not drawn)	18µM	–	–	–	–
Nc1c(C(=O)N2CCCC2)sc2nc3c(cc12)CCCCCC3	–	–	–	–	–
CCOc1ccc(S(=O)(=O)N(C)c2ccc(OCC(=O)Nc3nccs3)cc2)cc1	–	–	–	–	–
COC(=O)C(=O)/C=C(\O)c1ccc(C)cc1	22µM	?	–	?	·
CCOc1ccc(NS(=O)(=O)c2ccc3[nH]cc(C(=O)NCc4ccccc4)c(=O)c3c2)cc1	–	3.5µM	·	?	·
CC(N)(C(=O)O)c1cccc(CC(=O)O)c1 (stereo not drawn)	–	–	·	–	·
CCCOc1ccc(N2C(=O)CC(N(CCc3ccc(OC)cc3)C(=O)c3ccccc3)C2=O)cc1 (stereo not drawn)	?	–	–	–	·
O=C(NC(Cc1c[nH]c2ccccc12)C(=O)O)c1cccs1 (stereo not drawn)	–	–	–	–	–
CN=c1scc(C)n1/N=C/c1ccc(O)cc1O	16µM	–	–	?	–
CC1CCc2c(sc3nc(-c4cc5ccccc5oc4=O)nc(Cl)c23)C1 (stereo not drawn)	?	–	·	–	·
SMILES	Tau ThT inhib	Tau FP inhib	NPSR antag	Tau fluor cs	Luc counter
CCNc1nc(NCc2ccc(F)cc2)c2cnn(C)c2n1	–	–	·	–	·
CCOc1cc(/C=C(/C#N)C(=O)Nc2ccc(O)cc2)cc(Br)c1O	8.9µM	–	–	?	–
CC(=O)OC[C@@H]1O[C@H](CCO/N=C\[C@@H](C)[C@H](OCc2ccccc2)C(C)C)C=C[C@@H]1OC(C)=O	–[11.5 µM]	–[11.6 µM]	·	–[11.6 µM]	·
CCOc1c(Cl)cc(CNc2ccc(N3CCCC3)cc2)cc1OC	3.2µM	7.9µM	–	?	–
Cc1cccc(NS(=O)(=O)c2ccc3nc(-c4ccccc4)[nH]c3c2)c1C	–	?	–	–	–
COc1ccc(-c2nn(-c3ccccc3)cc2C(=O)Nc2nccs2)cc1	–	28µM	–	?	–

Screens deposited in PubChem BioAssay by National Center for Advancing Translational Sciences (NCATS).
